HCMV antiviral – inhibitors of human cytomegalovirus; activity change, negative = inhibition, % at 57.5 µM; HFF cells, HCMV-luciferase reporter, 72 h; hits give low values; AID 1259415; 4.5% of 410,000 active; in the data active = activity change below about -60%; inconclusive = no clear call, values can overlap the other calls; inactive = above about -39%
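Luciferase read-out from HCMV-luciferase-infected HFFs (MOI 1 PFU/cell) 72 h post infection at 37C; compounds added after 16 h cell attachment; activity normalized between buffer-only basal and Salinomycin (10uM) inhibitor controls.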
HCV inh – inhibitors of hepatitis C virus infection. Huh7.5.1 HCVcc-Cre infection, luciferase reporter, 44 h. Potency, µM (titrated, usually from 41.8 µM), without a hit: top-dose activity change, negative = inhibition, actives largely listed as inhibitors. 3.4% of 340,000 active. AID 651820; also: potency is read from the fitted curve at half-maximal effect
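Infectious HCV cell culture screen: compound-treated cells (1,000/well, pre-plated 4 h) are infected with HCVcc-Cre at roughly 0.5 moi and grown 44 h. Infection is quantified by luciferase signal after 15 min substrate incubation at room temperature.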
Vaccinia mCherry – inhibitors of vaccinia virus infection (mCherry reporter signal). 0.63% of 310,000 active. Potency, µM (top dose mostly 36.5 µM), without a hit: at the top dose activity change, negative = inhibition, most hits filed as inhibitors. Vaccinia virus mCherry reporter infection, fluorescence. AID 720579; calls by dose curve; tested in A549 cells; also: potency is read from the fitted curve at half-maximal effect; nearly all actives have a fitted effect of over 35% in size
Sm TGR block – inhibitors of Schistosoma mansoni thioredoxin glutathione reductase | Potency, µM (doses to about 114 µM), without a hit: at the highest dose activity change, negative = inhibition, usual class: inhibitors | purified TGR, DTNB reduction, TNB absorbance 405 nm | 3% of 360,000 active | Q962Y6; also: potency is read from the fitted curve at half-maximal effect; nearly all actives have a fitted effect of over 60% in size
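First, TGR (20 nM dispensed) and NADPH were mixed with compound. Second, a 15 min room-temperature incubation followed. Third, further NADPH and then DTNB were added to start the reaction. Finally, TNB absorbance was monitored kinetically.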
FMDV inh – antivirals against foot and mouth disease virus; FMDV antiviral cell-based qHTS; Potency, µM (top dose mostly 57.9 µM), inactives show at the top dose activity change, negative = inhibition, usual class: inhibitors; 1.2% of 410,000 active; calls by dose curve; tested in HEK293T cells; also: read-out not given here; potency is read from the fitted curve at half-maximal effect; nearly all actives have a fitted effect of over 45% in size
Vaccinia Venus – inhibitors of vaccinia virus (Venus reporter); Vaccinia virus Venus reporter expression, fluorescence; 0.46% of 330,000 active; Potency, µM (highest dose often 36.5 µM), for the others: at the top dose activity change, negative = inhibition, actives largely listed as inhibitors; AID 720580; calls by dose curve; tested in A549 cells; also: potency is read from the fitted curve at half-maximal effect; nearly all actives have a fitted effect of over 30% in size
Starred values were filed as active, the others as inactive; i = inactive; ? = inconclusive; · = no result given. A selection: hits, their analogues and other compounds. The true share with any hit is near 9.3%. Unless noted, calls follow the shape of the dose curve; as a rule, active = well fitted curve in the direction sought with a large enough effect; inconclusive = small, poorly fitted or top-dose-only effect, or another doubt; inactive = no such curve, though single readings can be large; an effect the other way counts as inactive or inconclusive. % is scaled to controls: 0 for no effect and ±100 for the full control effect.

SMILES	HCMV antiviral	HCV inh	Vaccinia mCherry	Sm TGR block	FMDV inh	Vaccinia Venus
CCOc1ccccc1-n1c(N)c(C(N)=O)sc1=S	-63*	3%	·	-2%	2%	·
CC(=O)N(Cc1ccc(F)cc1)C1=C(NCCc2ccccc2)C(=O)c2ccccc2C1=O	-100*	10µM*	2.8µM*	?	25µM*	3.2µM*
CC(C)(C)c1ccc(C(=O)NNC(=O)c2cccc(Br)c2)cc1	-73*	?	·	-1%	18%	·
CN(C)/C=C(/C(=O)c1ccc(Cl)cc1)S(C)(=O)=O	-103*	24%	-2%	5%	-6%	2%
CC(C)(c1ccccc1)c1ccc(OCCCN2CCNCC2)cc1	-88*	8.9µM*	-18%	·	0%	0%
COc1ccc(CC(=O)Nc2ccccc2C(=O)NCCc2ccccc2)cc1	47	?	·	8%	-28%	·
Cn1nnc2cc(NC(=O)Nc3cccc(C(F)(F)F)c3)ccc21	-35	-2%	·	18%	7%	·
O=C(CCN1C(=O)/C(=C/c2ccccc2Cl)SC1=S)NNC(=O)c1ccccc1O	21	-30%	?	1%	0%	45%
c1ccc(-c2nc3ccccn3c2NCc2ccc3c(c2)OCO3)cc1	26	-20%	-11%	2%	-17%	-9%
C/C(CCc1ccc2c(c1)OCO2)=N\N=C1\NC(=O)CC(C(=O)Nc2ccc(C(=O)O)cc2)S1 (stereo unspecified)	-19	-4%	?	·	-16%	?
O=C(CSc1nnc(-c2ccc(F)cc2)o1)Nc1ccc(S(=O)(=O)N2CCCCCC2)cc1	-84*	-27%	-15%	-20%	·	-2%
CCOC(=O)c1sc2nc(CC(=O)OC)nc(NCCN3CCOCC3)c2c1C	?	?	i	25µM*	-6%	-10%
CN=C1C([N+](=O)[O-])=CC=C2C1=NC1(CCCCC1)N2O	-6	-12%	-19%	?	-20%	3%
O=C(CN(c1ccccc1)S(=O)(=O)c1ccccc1)N/N=C/c1ccco1	-4	-2%	-20%	-26%	-10%	-10%
O=C(Nc1ccccn1)C1CCN(S(=O)(=O)c2ccc3ccccc3c2)CC1	-26	-14%	-10%	19%	-18%	-10%
CCOc1ccc(/C=C2\SC(=S)N(CCC(=O)O)C2=O)cc1	-64*	-21%	-13%	28%	0.32µM*	-12%
N#Cc1c(F)cccc1NCc1cccnc1	7	?	-21%	-2%	-17%	-12%
CN1C(=O)CC(N2CCC(c3nc4ccccc4[nH]3)CC2)C1=O (stereo unspecified)	4	15%	·	89µM*	3%	·
CN(Cc1ccc(Cl)c(Cl)c1)C(=O)C1CSC2(C)CCC(=O)N12 (stereo unspecified)	-82*	0%	·	-2%	-17%	·
COc1ccc(NC(=O)CCC(=O)c2ccc(C(C)C)cc2)cc1	11	-21%	·	-1%	-22%	·
Cc1ccc(NC(=O)c2cc(-c3ccccc3)nn2-c2ccccc2)cc1	-30	?	-7%	5%	-7%	-18%
COCCNC(=O)c1ccc(CS(=O)(=O)c2c(Cl)cccc2Cl)o1	68	-8%	-10%	50µM*	-12%	-4%
CCOC(=O)c1c(NC(=S)N2CCN(C)CC2)sc(C)c1-c1ccccc1	?	-7%	-11%	-29%	-8%	-9%
COC(=O)[C@]1(C)N[C@H](CN(C)C(=O)c2ccccc2)[C@@H]2C(=O)N(C)C(=O)[C@@H]21	8	4µM*	i	·	-11%	-8%
CC1CCCN(c2nc3c(c(=O)[nH]c(=O)n3C)n2Cc2ccccc2Cl)C1 (stereo unspecified)	-82*	7%	-23%	-14%	-22%	?
O=c1cc(-c2ccc(O)cc2)oc2ccc3ccccc3c12	-86*	13µM*	·	1%	5.6µM*	·
